Measurements: PubChem BioAssay
Activity calls are given as the source filed them. Unless noted, the rule behind the calls is not given here.

Legend:
[1] = HepG2 liver cancer cell viability effects, profiling panel, resazurin fluorescence, 24 h, PK04 Diversity Set (AID 1172); settings: higher = more signal; note: test concentration not given here
[2] = basal S. cerevisiae growth modulation, no modifier, primary screen, OD600, strain BY4716, 24 h, basal condition (AID 1173); settings: OD600, 24 h, higher = more signal, called active from +8 up or from −8 down
[3] = MM1S myeloma cell viability, profiling panel, resazurin fluorescence, basal, 24 h, PK04 Diversity Set (AID 1174); settings: higher = more signal, called active from +8 up or from −8 down;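 note: MM1S multiple myeloma cell line; test concentration not given here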
[4] = biological target: Dihydroorotate dehydrogenase (quinone), mitochondrial (Plasmodium falciparum (isolate 3D7)) (UniProt Q08210); assay: PfDHODH enzyme inhibitors, primary screen, biochemical, C-terminal His tag, absorbance 600 nm (AID 1175); settings: DCIP absorbance 600 nm, higher = more signal, called active from +8 up or from −8 down;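 note: recombinant parasite enzyme with a five histidine tag at its C terminus; test concentration not given here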
[5] = P. aeruginosa biofilm formation inhibitors, primary screen, strain PAO1, LB-PBS medium, absorbance 600 nm (AID 1176); note: test concentration not given here; settings: P. aeruginosa PAO1 growth/biofilm, A600, 12 h; higher = more signal
[6] = S. cerevisiae RM11-1a growth modifiers, primary screen, strain RM11-1a, OD600, basal, 24 h (AID 1177); settings: OD600, 24 h, higher = more signal, called active from +8 up or from −8 down;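 note: cultures grown under basal conditions with no added stressor; test concentration not given here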
[7] = E. coli acrAB mutant growth effects, primary screen, E. coli filamentation inducers, strain DRC39, OD650, 24 h (AID 1178); settings: higher = more signal, called active from +8 up or from −8 down;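 note: growth measured as culture turbidity by optical density at 650 nm; test concentration not given here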
[8] = E. coli acrAB mutant growth effects, primary screen, E. coli filamentation inducers, strain DRC39, OD650, 48 h (AID 1179);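 note: screen aims at cell division blockers that make cells filament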; settings: E. coli DRC39 delta-acrAB growth, higher = more signal, called active from +8 up or from −8 down
[9] = RPMI8226 myeloma cell viability, profiling panel, resazurin fluorescence, basal, 24 h, PK04 Diversity Set (AID 1180); settings: higher = more signal;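 note: RPMI8826 multiple myeloma cell line at 5000 cells per well; test concentration not given here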
[10] = biological target: E3 ubiquitin-protein ligase XIAP (Homo sapiens) (UniProt P98170); assay: XIAP binders, primary screen, biophysical, small-molecule microarray, fluorescence 635 nm (AID 1181); settings: small-molecule microarray binding, higher = more signal;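 note: score merges 667 nm emission and signal to noise over triplicate slides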
Chain of E3 ubiquitin-protein ligase XIAP (Homo sapiens) (P98170 whole entry, looked up): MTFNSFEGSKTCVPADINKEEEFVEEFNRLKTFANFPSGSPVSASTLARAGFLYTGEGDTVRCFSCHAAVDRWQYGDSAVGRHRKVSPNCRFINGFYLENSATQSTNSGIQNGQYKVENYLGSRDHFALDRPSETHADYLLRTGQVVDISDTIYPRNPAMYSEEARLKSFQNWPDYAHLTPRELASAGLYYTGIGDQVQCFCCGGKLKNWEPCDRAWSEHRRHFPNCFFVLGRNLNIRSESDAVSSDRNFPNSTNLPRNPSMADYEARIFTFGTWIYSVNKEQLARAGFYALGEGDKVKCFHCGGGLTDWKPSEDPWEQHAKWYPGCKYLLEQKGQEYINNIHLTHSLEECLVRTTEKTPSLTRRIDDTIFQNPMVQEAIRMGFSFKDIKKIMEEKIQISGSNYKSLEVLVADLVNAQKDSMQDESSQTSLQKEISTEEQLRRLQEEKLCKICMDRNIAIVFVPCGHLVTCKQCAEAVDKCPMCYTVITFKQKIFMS

Chain of Dihydroorotate dehydrogenase (quinone), mitochondrial (Plasmodium falciparum (isolate 3D7)) (Q08210 whole entry, looked up): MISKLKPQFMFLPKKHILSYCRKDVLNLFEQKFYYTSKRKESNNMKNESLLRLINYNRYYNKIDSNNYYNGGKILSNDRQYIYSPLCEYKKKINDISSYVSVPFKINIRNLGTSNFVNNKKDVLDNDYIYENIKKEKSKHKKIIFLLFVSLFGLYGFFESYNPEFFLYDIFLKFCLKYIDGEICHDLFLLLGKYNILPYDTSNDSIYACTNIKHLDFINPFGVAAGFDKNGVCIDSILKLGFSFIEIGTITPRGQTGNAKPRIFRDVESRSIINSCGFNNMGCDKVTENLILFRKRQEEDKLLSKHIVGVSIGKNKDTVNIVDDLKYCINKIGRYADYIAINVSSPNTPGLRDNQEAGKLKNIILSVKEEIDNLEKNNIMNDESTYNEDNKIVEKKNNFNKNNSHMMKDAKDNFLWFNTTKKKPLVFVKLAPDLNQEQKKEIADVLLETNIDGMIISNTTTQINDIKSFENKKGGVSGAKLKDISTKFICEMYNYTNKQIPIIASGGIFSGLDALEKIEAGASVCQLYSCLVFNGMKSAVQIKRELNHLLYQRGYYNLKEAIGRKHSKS

| Structure (SMILES) | z-score [1] | z-score [2] | z-score [3] | composite z-score [4] | z-score [5] | z-score [6] | z-score [7] | z-score [8] | z-score [9] | composite z-score [10] |
| --- | --- | --- | --- | --- | --- | --- | --- | --- | --- | --- |
| C=CCC(OC(C)=O)[C@@H]1[C@@H](N(Cc2cc3ccccc3o2)C(=O)c2cccc3ccccc23)c2cc(OCCCO)ccc2N1C(=O)c1ccc2ccccc2c1 (stereo not given in full) | -1.18 | -0.469 (inactive) | -0.581 (inactive) | 0.0769 (inactive) | -0.227 (inactive) | -0.389 (inactive) | -0.423 (inactive) | -0.797 (inactive) | -0.855 | -0.146 |
| COCCOC(=O)N1C(=O)[C@@]2(c3cc(C#CCC(C(=O)OC)C(=O)OC)ccc31)[C@H](c1ccc(OCCO)cc1)N1[C@H](c3ccccc3)[C@H](c3ccccc3)OC(=O)[C@H]1[C@@H]2C(=O)N1CCCCCCC1 | -0.0464 | 1.45 (inactive) | 0.13 (inactive) | 0.551 (inactive) | 0.83 (inactive) | 2.72 (inactive) | -0.599 (inactive) | 0.0786 (inactive) | 0.174 | 0.519 |
| C=C(COC)C(=O)CC[C@@H](OC(C)=O)c1ccc(OCCO)cc1 | -0.487 | -0.997 (inactive) | -0.487 (inactive) | -5.2 (inactive) | 0.98 (inactive) | 0.423 (inactive) | -0.623 (inactive) | -0.432 (inactive) | -0.781 | -0.0848 |
| [N-]=[N+]=NCc1ccccc1[C@@H]1OC(c2ccc(OCCCO)cc2)=N[C@]1(Cc1ccccc1)C(=O)NCc1ccccc1 | 0.771 | 0.467 (inactive) | -0.0664 (inactive) | 0.101 (inactive) | -0.223 (inactive) | 1.7 (inactive) | -0.0548 (inactive) | 0.065 (inactive) | -0.484 | 0.1 |
| CC(C)c1ccc(NN2C(C(O)C(C)C)C=CC3C(=O)N(c4ccccc4)C(=O)C32)cc1 (stereo not given) | -1.65 | -0.619 (inactive) | -0.331 (inactive) | 0.974 (inactive) | 0.711 (inactive) | 1.57 (inactive) | 0.0582 (inactive) | -0.303 (inactive) | 0.0438 | 0.132 |
| COC(=O)[C@@]1(CCC(=O)OC(C)(C)C)N=C(c2ccc(OCCCO)cc2)O[C@H]1c1ccccc1CN=[N+]=[N-] | 0.118 | 0.696 (inactive) | -1.79 (inactive) | 0.507 (inactive) | 0.563 (inactive) | 1.56 (inactive) | 0.224 (inactive) | -0.0915 (inactive) | -2.11 | 0.165 |
| Cc1ccc(S[C@]2(C(=O)NC3CC3)CC(=O)N(Cc3cc(C(F)(F)F)cc(C(F)(F)F)c3)[C@@H]2c2ccc(CO)cc2I)cc1 | 0.411 | -5.11 (inactive) | -2.78 (inactive) | -3.55 (inactive) | 0.944 (inactive) | -1.6 (inactive) | 0.0621 (inactive) | 0.108 (inactive) | -2.23 | 0.723 |
| O=C1NC(=O)C2C1C=CC(C(O)c1cccc(O)c1)N2Nc1ccc(Cl)cc1Cl (stereo not given) | -1.79 | -13.3 (active) | -1.31 (inactive) | 1.03 (inactive) | 0.695 (inactive) | 0.915 (inactive) | -0.526 (inactive) | -3.39 (inactive) | -1.69 | -0.039 |
| COc1ccc([Si](C)(C)[C@H]2[C@H](CCn3cc([C@H](O)c4ccccc4)nn3)O[C@@]3(C(=O)N(C)c4c(Br)cc(C)cc43)[C@@H]2C)cc1 | -2.69 | -0.691 (inactive) | -3.29 (inactive) | 1.19 (inactive) | 1.03 (inactive) | 1.01 (inactive) | 0.566 (inactive) | 0.132 (inactive) | -5.5 | 0.0512 |
| C=CCNC(=O)[C@H]1[C@@H]2C(=O)O[C@@H](c3ccccc3)[C@@H](c3ccccc3)N2[C@@H](c2ccc(O)cc2)[C@]12C(=O)Nc1ccc(C#CC3=CCCCC3)cc12 | -0.118 | -0.147 (inactive) | -2.44 (inactive) | 0.018 (inactive) | 1.41 (inactive) | 1.87 (inactive) | 0.322 (inactive) | 0.628 (inactive) | -5.43 | -0.124 |
| CC(C)CNC(=O)[C@@H]1c2ccccc2C(=O)N(C2Cc3ccccc3C2)[C@H]1c1ccc(CO)cc1 | 0.98 | -0.283 (inactive) | 0.76 (inactive) | -0.417 (inactive) | 0.444 (inactive) | -1.09 (inactive) | 0.725 (inactive) | 1.03 (inactive) | 1.4 | -0.109 |
| O=C1c2ccccc2[C@](Cc2ccccc2I)(C(=O)O)[C@H](c2ccc(CO)cc2)N1Cc1ccccc1 | -0.52 | -1.72 (inactive) | -0.427 (inactive) | -5.63 (inactive) | -0.121 (inactive) | -2.09 (inactive) | 0.656 (inactive) | 1.39 (inactive) | -0.831 | 0.147 |
| CC(C)C[C@@H]1NC(=O)[C@@H]2C[C@H](C(=O)O)[C@H](c3ccc(O)cc3)N2C1=O | -1.68 | -0.568 (inactive) | 1.18 (inactive) | 0.372 (inactive) | 0.407 (inactive) | -1.11 (inactive) | 2.14 (inactive) | 1.94 (inactive) | 1.16 | 0.254 |
| COC(=O)[C@@]1(CCS(=O)(=O)c2ccccc2)N=C(c2ccc(OCCCO)cc2)O[C@H]1c1ccccc1N=[N+]=[N-] | -0.705 | 0.905 (inactive) | -2.87 (inactive) | -0.279 (inactive) | 0.246 (inactive) | 1.09 (inactive) | 0.399 (inactive) | -1.12 (inactive) | -1.64 | -0.0374 |
| COc1ccc([Si](C)(C)[C@H]2[C@H](CCn3cc([C@H](O)c4ccccc4)nn3)O[C@@]3(C(=O)N(c4ccccc4)c4ccccc43)[C@@H]2C)cc1 | 0.378 | 0.885 (inactive) | -1.82 (inactive) | 0.413 (inactive) | 0.131 (inactive) | 2.12 (inactive) | 0.346 (inactive) | 0.0139 (inactive) | -1.34 | -0.316 |
| COCCCNC(=O)[C@@H]1c2ccccc2C(=O)N(Cc2cc(C(F)(F)F)cc(C(F)(F)F)c2)[C@H]1c1ccc(CO)cc1 | -0.249 | -0.65 (inactive) | -0.0193 (inactive) | 0.721 (inactive) | 0.196 (inactive) | -0.432 (inactive) | 0.153 (inactive) | 0.304 (inactive) | 0.431 | 0.0871 |
| C[C@@H](OCc1ccccc1)C1NC(=O)[C@@]23C(=O)N[C@@H](Cc4ccccc4)C2[C@H](C)[C@@]2(C)O[C@H]2C3/C=C/C/C=C\CNC(=O)[C@H](Cc2ccccc2)NC1=O (stereo not given in full) | -0.515 | -1.29 (inactive) | -0.614 (inactive) | -0.199 (inactive) | 0.0359 (inactive) | -0.658 (inactive) | 2.13 (inactive) | 0.5 (inactive) | -0.302 | -0.0565 |
| CN1C=C(C(=O)OCCS(C)(=O)=O)C(C(=O)OCCS(C)(=O)=O)=CC(CCCO)=CC1c1ccc(CN2CCCC2)cc1 (stereo not given) | -0.533 | -2.02 (inactive) | 0.0555 (inactive) | -0.379 (inactive) | 0.719 (inactive) | 0.27 (inactive) | 0.364 (inactive) | 0.121 (inactive) | 0.274 | -0.0525 |
| CC(C)[C@@H](C(=O)O)n1cc(-c2ccccc2)nn1 | -0.606 | -0.291 (inactive) | -0.372 (inactive) | -0.207 (inactive) | -0.145 (inactive) | -0.618 (inactive) | 0.0178 (inactive) | -0.279 (inactive) | -0.874 | 0.0402 |
| CC1(C)OC[C@@]23C=C(Br)[C@@H](C[C@H]12)[C@@]1(CO1)C3=O | -0.0972 | -1.2 (inactive) | 0.0059 (inactive) | 0.253 (inactive) | -0.0582 (inactive) | 0.617 (inactive) | -0.509 (inactive) | -0.457 (inactive) | 0.325 | -0.02 |
| C=CC[C@]1(C(=O)N(C)C)COC(c2ccc(OCCCO)cc2)=N1 | 0.0446 | -2.54 (inactive) | 0.41 (inactive) | -0.261 (inactive) | 1.21 (inactive) | 0.919 (inactive) | 0.386 (inactive) | -2.8 (inactive) | 0.764 | 0.202 |
| C=C(COC)/C(=C/C[C@H](OC(=O)c1ccncc1)c1cccc(OCCO)c1)c1cnc2ccccc2c1 | 0.123 | 0.14 (inactive) | -1.24 (inactive) | -5.24 (inactive) | 1.14 (inactive) | -0.148 (inactive) | -0.259 (inactive) | -0.199 (inactive) | -0.697 | -0.0156 |
| CC(C)CNC(=O)[C@@]1(C)c2ccccc2C(=O)N(Cc2cc(F)cc(C(F)(F)F)c2)[C@H]1c1ccc(CO)cc1 | -0.201 | -0.3 (inactive) | 0.919 (inactive) | -0.0555 (inactive) | 1.22 (inactive) | -0.167 (inactive) | 0.167 (inactive) | 0.137 (inactive) | 0.489 | -0.208 |
| [N-]=[N+]=NCc1ccccc1C[C@]1(C(=O)NCc2ccccc2)N=C(c2ccc(OCCCO)cc2)O[C@H]1c1ccccc1CN=[N+]=[N-] | -0.907 | 0.831 (inactive) | -0.153 (inactive) | 0.238 (inactive) | 1.32 (inactive) | 0.832 (inactive) | 3.04 (inactive) | 1.01 (inactive) | -0.28 | -0.0559 |
